Sampled rows, rich in hits. Any-hit rate of the full collection: about 8.1%.
KB-3-1 cytotox: KB-3-1 parental cell cytotoxicity; 400,000 tested, 1.4% active; Potency, µM (titrated, usually from 46.1 µM), actives largely listed as cytotoxic; KB-3-1 viability, CellTiter-Glo ATP luminescence, 72 h; further: on the % scale 0 is the no-effect control and ±100 the full control effect; nearly all actives have a fitted effect of over 60% in size
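Viability of parental KB-3-1 cells, measured by CellTiter-Glo luminescence, followed a 72 h incubation at 37 °C with pinned compounds in phenol-red-free DMEM containing 10% FBS.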
KB-V1 MDR tox: KB-V1 MDR subline cytotoxicity. KB-V1 MDR cells viability, CellTiter-Glo, 72 h. Potency, µM (series often up to 46.1 µM), most hits filed as cytotoxic. 400,000 tested, 3.4% active. AID 1347076; further: on the % scale 0 is the no-effect control and ±100 the full control effect; nearly all actives have a fitted effect of over 60% in size
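Cytotoxicity toward P-gp-expressing KB-V1 cells was determined as loss of CellTiter-Glo luminescence after 72 h at 37 degrees C. Compounds were tested in quantitative HTS format across a concentration range, with curves fitted to normalized data.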
ELG1 repair inh: blocks ELG1-dependent DNA repair in HEK293T cells; HEK293T ELG1-luciferase reporter, luminescence, 16 h; DNA damage induced by 5-fluorouridine; Potency, µM (highest dose often 46.1 µM), inactives show at the top dose activity change, negative = inhibition, most hits filed as inhibitors; 330,000 tested, 2.3% active; further: on the % scale 0 is the no-effect control and ±100 the full control effect; nearly all actives have a fitted effect of over 55% in size
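Luminescence from the luciferase reporter, measured 30 min after ONE-Glo reagent at room temperature, was the read-out. Beforehand, 2,000 cells per well were exposed for 16 hr at 37 °C to 5-fluorouridine together with compound or vehicle.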
MCF10A rereplic: DNA re-replication induction in MCF 10a cells; 350,000 tested, 2.9% active; AID 624296; Potency, µM (highest dose often 46.1 µM), for inactives: at the highest dose activity, positive = re-replication, usual class: activators; MCF 10A DNA re-replication, Hoechst nuclear intensity, 48 h; further: % of control where 0% means no effect; nearly all actives have a fitted effect of over 50% in size
SW480 rereplic: inducers of DNA re-replication in SW480 colon cancer cells | SW480 DNA re-replication, Hoechst DNA content imaging, 48 h | Potency, µM (doses to about 46.1 µM), for the others: at the top dose re-replication activation, usual class: activators | 340,000 tested, 1.8% active; further: % of control where 0% means no effect; nearly all actives have a fitted effect of over 55% in size
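250 cells/well; 23 nL cpd via pin tool; 48 hr, 37 C, 5% CO2; Hoechst 40 min; imager read of total nuclear intensity, ex 405/em 500-530 nm.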
Starred values were filed as active, the others as inactive; i = inactive; ? = inconclusive; . = no result shown; [ ] = dose if it differs, or a comment. The call rests on the fitted dose curve; in most records, active means well fitted curve in the direction sought with a large enough effect; inconclusive means small, poorly fitted or top-dose-only effect, or another doubt; inactive means no such curve, though single readings can be large; an effect the other way counts as inactive or inconclusive. Potency means the concentration at half of the fitted maximal effect.

SMILES	KB-3-1 cytotox	KB-V1 MDR tox	ELG1 repair inh	MCF10A rereplic	SW480 rereplic
Cc1ccc(-c2nc3ncccc3o2)cc1NC(=O)C(C)C	i	i	-2.8%	-13.0%	-4.3%
COc1ccc(OCC(=O)Nc2c(C(=O)N3CCN(c4ccccc4)CC3)oc3ccccc23)cc1	i	i	.	.	.
Cc1ccsc1CNC(=O)C1(C)CCN1C(=O)C(C)C (stereo unspecified)	i	i	.	.	.
O=C(NC1CCN(Cc2ccccc2)CC1)c1ccccc1	i	i	-0.7%	-3.3%	-11.9%
CC(=O)c1cccc(S(=O)(=O)N(CCCO)Cc2cc3ccc(C)cc3[nH]c2=O)c1	i	i	-17.8%	-8.0%	-21.3%
O=C(CCl)N1N=C(c2cccs2)CC1c1ccco1 (stereo unspecified)	?	?	23.1µM*	18.4µM*	11.6µM*
O=C(Nc1ccc(S(=O)(=O)NCCc2ccccc2)cc1)c1ccc(Br)o1	i	10.3µM*	-22.7%	14.0%	2.9%
O=C(Nc1ccc(Oc2ccc(NC(=O)c3ccco3)c(NC(=O)c3ccco3)c2)cc1)c1ccco1	i	i	16.4µM*	0.4%	0.3%
O=C(NCc1cccnc1)NC1(C(F)(F)F)Oc2ccc(Cl)cc2O1 (stereo unspecified)	?	3.26µM*	?	10.7%	12.9%
O=C(NC(=S)Nc1nc(-c2cccc([N+](=O)[O-])c2)cs1)c1ccccc1Cl	i	i	4.5%	?	?
CC(OC(=O)C1CC(=O)N(Cc2ccco2)C1)C(=O)Nc1cccc(C#N)c1 (stereo unspecified)	i	i	15.5%	-2.2%	5.8µM*
Cc1ccc(NC(=O)CCC(=O)OCC(F)(F)C(F)F)cc1	i	i	-0.5%	2.0%	4.5%
C[C@]12c3[nH]c4ccc(Cl)cc4c3CCN1C(=O)[C@@H](CC(=O)NCc1cccc(C(F)(F)F)c1)C[C@@H]2C(=O)N1CCCCC1	i	i	23.1µM*	?	?
CN1CCN(S(=O)(=O)c2ccc(NC(=S)NC(=O)C3CCCCC3)cc2)CC1	i	i	?	?	0.9%
COC(=O)c1cc2cc(OC)ccc2n1C	i	i	?	3.0%	-23.6%[9.22 µM]
Clc1ccccc1Nc1nnc(-c2ccncc2)s1	?	9.2µM*	?	-7.0%	-7.2%
O=C(Nc1cnn(C23CC4CC(CC(C4)C2)C3)c1)c1cnn2c(C(F)(F)F)cc(-c3ccco3)nc12	i	8.2µM*	?	-14.6%	-15.0%
COc1cc(OC)cc(C(=O)N[C@H](C(=O)NC2=NCCS2)C(C)C)c1	i	11.6µM*	-4.3%	-1.0%	-1.4%
O=C1CCC(c2ccc3c(c2)CCC3)=NN1	1.16µM*	i	?	-12.9%	-4.0%
Cc1cc(C)nc(NC(=O)c2c(-c3ccccc3Cl)noc2C)c1	i	7.31µM*	?	?	?
CCCC1=Nc2cc(C(=O)N3CCCC3)ccc2Sc2ccc(C)cc21	i	?	12.7%	?	?
Cc1ccccc1C(=O)NC1CC2CCC(C1)N2Cc1ccccc1 (stereo unspecified)	i	i	2.2%	3.1%	-97.0%
CN(C)C(CN1C(=O)C2CC=CCC2C1=O)c1cn(C)c2ccccc12 (stereo unspecified)	i	i	1.4%	-0.6%	4.11µM*
Cc1nn(-c2ccccc2)c(C)c1/C=N/NC(=O)CSc1nc2ccccc2c(=O)n1-c1ccc(Br)cc1	?	23.1µM*	-19.1%	12.6µM*	26.6%
CN(CCOc1ccccc1)CC(=O)Nc1ccc(S(=O)(=O)N2CCCC2)cc1	i	i	-8.2%	?	-32.3%
COCCC(=O)N1CCC(Oc2ccc(C(=O)NCCc3cn[nH]c3)cc2)CC1	i	i	12.8%	10.6%	-8.7%
Cc1ccc(S(=O)(=O)N(CC(=O)Nc2cccnc2)c2cccc([N+](=O)[O-])c2)cc1	.	.	?	23.1µM*	?
O=C(CN1CCCCC1)NC(=O)NC1CCCC1	i	i	4.8%	4.0%	-3.4%
